In the supplement of paper PMC7801607:

What was measured:
CHO = assay: % viability of CHO cells (MTT); higher = less toxic; conditions: 48 h
Procedure, shortened: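 CHO cells were plated at 10^6 cells/well in 200 µL and allowed to attach overnight. Fresh medium with compound at 2 or 20 µM then replaced the old medium for 48 h. Percent viability, relative to untreated cells, came from a colorimetric tetrazolium (MTT) readout.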

HepG2-A16-CD81 = assay: % inhibition of HepG2 viability (CellTiter-Glo); higher = more toxic; conditions: 5 µM;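 also: HepG2-A16-CD81 hepatoma cells plated as in the liver-stage assay but without sporozoites, with DMSO wells as negative and 25 µM puromycin as positive control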
[1] = test system: Plasmodium falciparum NF54 stage IV/V gametocytes; assay: % inhibition of gametocyte viability (PrestoBlue); higher = more inhibition; conditions: 48 h
Procedure, shortened: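 In a single run, percent inhibition of gametocyte viability was calculated relative to vehicle and kill controls. The wells held 100 µL of Stage IV/V NF54 gametocytes at 2% gametocytaemia and 5% haematocrit, with compound at 1 or 5 µM. Plates stood at 37 °C in hypoxic conditions for 48 h. After that, 10 µL PrestoBlue was added for 2 h, and 70 µL of supernatant was transferred for fluorescence reading at 612 nm.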

[2] = test system: Plasmodium falciparum NF54 asexual blood stage; assay: % inhibition of asexual blood stage proliferation (pLDH); higher = more inhibition; conditions: 72 h
Procedure, shortened: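 Percent inhibition of asexual proliferation, normalised to controls, was determined in a screen repeated on two separate occasions. Plasmodium falciparum NF54 ring-stage cultures (1% haematocrit, 2% parasitaemia) received compound at 2 or 20 µM and were incubated for 72 h at 37 °C under 4% CO2, 3% O2 and 93% N2. A colorimetric parasite lactate dehydrogenase readout at 620 nm gave survival.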

[3] = test system: Plasmodium falciparum NF54 stage IV/V gametocytes; assay: % inhibition of gametocyte viability (ATP bioluminescence); higher = more inhibition; conditions: 24 h
Procedure, shortened: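 Enriched stage IV/V NF54 gametocytes were exposed to compound at 1 or 5 µM for 24 h at 37 °C in 96-well plates. Percent inhibition of gametocyte viability was derived from a bioluminescent ATP readout, normalised to controls within a single run.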

[4] = test system: Plasmodium falciparum NF54 stage IV/V gametocytes; assay: % inhibition of gametocyte viability (luciferase reporter); higher = more inhibition; conditions: 48 h
Procedure, shortened: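 Percent inhibition was normalised to controls from a single run. Stage IV/V gametocytes of the NF54-Pfs16-GFP-Luc line, at 2% gametocytaemia and 2% haematocrit, were exposed to compound at 1 or 5 µM for 48 h at 37 °C under stationary, hypoxic conditions. Luminescence was then read from 30 µL lysate mixed with 30 µL Promega luciferin substrate on a GloMax-Multi+ reader with 10 s integration.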

SMILES: NC1(C(=O)O)CCP(=O)(O)CC1 (stereo not drawn)
- % viability of CHO cells (CHO; 2 µM): 113%
- % viability of CHO cells (CHO; 20 µM): 81.6%
- % inhibition of HepG2 viability (HepG2-A16-CD81): -2.82%
- % inhibition of gametocyte viability ([1]; 1 µM): < 0%
- % inhibition of gametocyte viability ([1]; 5 µM): < 0%
- % inhibition of asexual blood stage proliferation ([2]; 2 µM): 12.3%
- % inhibition of asexual blood stage proliferation ([2]; 20 µM): 13.4%
- % inhibition of gametocyte viability ([3]; 1 µM): < 0%
- % inhibition of gametocyte viability ([3]; 5 µM): < 0%
- % inhibition of gametocyte viability ([4]; 1 µM): < 0%
- % inhibition of gametocyte viability ([4]; 5 µM): 9.64%

SMILES: C[N+]1(C)CCCC(OC(=O)C(O)(c2ccccc2)c2ccccc2)C1 (stereo not drawn)
- % viability of CHO cells (CHO; 2 µM): 122%
- % viability of CHO cells (CHO; 20 µM): 140%
- % inhibition of HepG2 viability (HepG2-A16-CD81): -0.474%
- % inhibition of gametocyte viability ([1]; 1 µM): 23.3%
- % inhibition of gametocyte viability ([1]; 5 µM): 9.34%
- % inhibition of asexual blood stage proliferation ([2]; 2 µM): 26%
- % inhibition of asexual blood stage proliferation ([2]; 20 µM): 73.9%
- % inhibition of gametocyte viability ([3]; 1 µM): < 0%
- % inhibition of gametocyte viability ([3]; 5 µM): < 0%
- % inhibition of gametocyte viability ([4]; 1 µM): < 0%
- % inhibition of gametocyte viability ([4]; 5 µM): 3.73%

SMILES: C[C@H]1CC[C@]2(NC1)O[C@H]1C[C@H]3[C@@H]4CC[C@H]5C[C@@H](O)CC[C@]5(C)[C@H]4CC[C@]3(C)[C@H]1[C@@H]2C
- % viability of CHO cells (CHO; 2 µM): 105%
- % viability of CHO cells (CHO; 20 µM): 117%
- % inhibition of HepG2 viability (HepG2-A16-CD81): -5.8%
- % inhibition of gametocyte viability ([1]; 1 µM): 13.5%
- % inhibition of gametocyte viability ([1]; 5 µM): 28.1%
- % inhibition of asexual blood stage proliferation ([2]; 2 µM): 35.3%
- % inhibition of asexual blood stage proliferation ([2]; 20 µM): 33.7%
- % inhibition of gametocyte viability ([3]; 1 µM): < 0%
- % inhibition of gametocyte viability ([3]; 5 µM): < 0%
- % inhibition of gametocyte viability ([4]; 1 µM): 14.1%
- % inhibition of gametocyte viability ([4]; 5 µM): 0.706%

SMILES: CN1C(=O)C(c2ccccc2)C(=O)N(c2ccccc2)c2cc(C(F)(F)F)ccc21 (stereo not drawn)
- % viability of CHO cells (CHO; 2 µM): 95.2%
- % viability of CHO cells (CHO; 20 µM): 110%
- % inhibition of HepG2 viability (HepG2-A16-CD81): 3.09%
- % inhibition of gametocyte viability ([1]; 1 µM): 20.2%
- % inhibition of gametocyte viability ([1]; 5 µM): 14.5%
- % inhibition of asexual blood stage proliferation ([2]; 2 µM): -15.6%
- % inhibition of asexual blood stage proliferation ([2]; 20 µM): 32.9%
- % inhibition of gametocyte viability ([3]; 1 µM): < 0%
- % inhibition of gametocyte viability ([3]; 5 µM): < 0%
- % inhibition of gametocyte viability ([4]; 1 µM): 11.6%
- % inhibition of gametocyte viability ([4]; 5 µM): < 0%

SMILES: CCCCc1ccc(C(=O)O)nc1
- % viability of CHO cells (CHO; 2 µM): 90.2%
- % viability of CHO cells (CHO; 20 µM): 130%
- % inhibition of HepG2 viability (HepG2-A16-CD81): -0.607%
- % inhibition of gametocyte viability ([1]; 1 µM): < 0%
- % inhibition of gametocyte viability ([1]; 5 µM): 2.97%
- % inhibition of asexual blood stage proliferation ([2]; 2 µM): 83.3%
- % inhibition of asexual blood stage proliferation ([2]; 20 µM): 44%
- % inhibition of gametocyte viability ([3]; 1 µM): 5.47%
- % inhibition of gametocyte viability ([3]; 5 µM): < 0%
- % inhibition of gametocyte viability ([4]; 1 µM): 7.1%
- % inhibition of gametocyte viability ([4]; 5 µM): 6.9%

SMILES: CCN1CCN(Cc2nc3ccc([N+](=O)[O-])cc3c(=O)n2-c2ccccc2F)CC1
- % viability of CHO cells (CHO; 2 µM): 105%
- % viability of CHO cells (CHO; 20 µM): 105%
- % inhibition of HepG2 viability (HepG2-A16-CD81): -4.34%
- % inhibition of gametocyte viability ([1]; 1 µM): < 0%
- % inhibition of gametocyte viability ([1]; 5 µM): < 0%
- % inhibition of asexual blood stage proliferation ([2]; 2 µM): 33%
- % inhibition of asexual blood stage proliferation ([2]; 20 µM): 24.4%
- % inhibition of gametocyte viability ([3]; 1 µM): 13.8%
- % inhibition of gametocyte viability ([3]; 5 µM): 17.7%
- % inhibition of gametocyte viability ([4]; 1 µM): 9.48%
- % inhibition of gametocyte viability ([4]; 5 µM): < 0%

SMILES: CC(C)Oc1cccc(NC(=O)c2ccccc2C(F)(F)F)c1
- % viability of CHO cells (CHO; 2 µM): 88.6%
- % viability of CHO cells (CHO; 20 µM): 112%
- % inhibition of HepG2 viability (HepG2-A16-CD81): 3.41%
- % inhibition of gametocyte viability ([1]; 1 µM): 2.75%
- % inhibition of gametocyte viability ([1]; 5 µM): < 0%
- % inhibition of asexual blood stage proliferation ([2]; 2 µM): 2.15%
- % inhibition of asexual blood stage proliferation ([2]; 20 µM): 9.83%
- % inhibition of gametocyte viability ([3]; 1 µM): 3.08%
- % inhibition of gametocyte viability ([3]; 5 µM): < 0%
- % inhibition of gametocyte viability ([4]; 1 µM): < 0%
- % inhibition of gametocyte viability ([4]; 5 µM): < 0%

SMILES: COC(=O)Nc1nc2ccccc2[nH]1
- % viability of CHO cells (CHO; 2 µM): 99.1%
- % viability of CHO cells (CHO; 20 µM): 110%
- % inhibition of HepG2 viability (HepG2-A16-CD81): -1.93%
- % inhibition of gametocyte viability ([1]; 1 µM): < 0%
- % inhibition of gametocyte viability ([1]; 5 µM): < 0%
- % inhibition of asexual blood stage proliferation ([2]; 2 µM): 6.96%
- % inhibition of asexual blood stage proliferation ([2]; 20 µM): 10.6%
- % inhibition of gametocyte viability ([3]; 1 µM): 1.54%
- % inhibition of gametocyte viability ([3]; 5 µM): < 0%
- % inhibition of gametocyte viability ([4]; 1 µM): < 0%
- % inhibition of gametocyte viability ([4]; 5 µM): < 0%

SMILES: C[C@@]1(O)[C@H](O)[C@@H](CO)O[C@H]1n1ccc2c(N)ncnc21
- % viability of CHO cells (CHO; 2 µM): 127%
- % viability of CHO cells (CHO; 20 µM): 92%
- % inhibition of HepG2 viability (HepG2-A16-CD81): -1.39%
- % inhibition of gametocyte viability ([1]; 1 µM): < 0%
- % inhibition of gametocyte viability ([1]; 5 µM): 2.26%
- % inhibition of asexual blood stage proliferation ([2]; 2 µM): 14.8%
- % inhibition of asexual blood stage proliferation ([2]; 20 µM): 43.2%
- % inhibition of gametocyte viability ([3]; 1 µM): 12.3%
- % inhibition of gametocyte viability ([3]; 5 µM): 7.84%
- % inhibition of gametocyte viability ([4]; 1 µM): 1.8%
- % inhibition of gametocyte viability ([4]; 5 µM): < 0%

SMILES: COc1cc(C(C)(C)CCCC(C)C)cc(OC)c1OC
- % viability of CHO cells (CHO; 2 µM): 108%
- % viability of CHO cells (CHO; 20 µM): 76.7%
- % inhibition of HepG2 viability (HepG2-A16-CD81): 7.92%
- % inhibition of gametocyte viability ([1]; 1 µM): 11.5%
- % inhibition of gametocyte viability ([1]; 5 µM): 6.64%
- % inhibition of asexual blood stage proliferation ([2]; 2 µM): -22%
- % inhibition of asexual blood stage proliferation ([2]; 20 µM): 48.9%
- % inhibition of gametocyte viability ([3]; 1 µM): 2.47%
- % inhibition of gametocyte viability ([3]; 5 µM): < 0%
- % inhibition of gametocyte viability ([4]; 1 µM): 8.33%
- % inhibition of gametocyte viability ([4]; 5 µM): < 0%

SMILES: COc1ccccc1CN[C@H]1C2CCN(CC2)[C@H]1C(c1ccccc1)c1ccccc1
- % viability of CHO cells (CHO; 2 µM): 102%
- % viability of CHO cells (CHO; 20 µM): 117%
- % inhibition of HepG2 viability (HepG2-A16-CD81): -1%
- % inhibition of gametocyte viability ([1]; 1 µM): 17.5%
- % inhibition of gametocyte viability ([1]; 5 µM): 8.85%
- % inhibition of asexual blood stage proliferation ([2]; 2 µM): -2.68%
- % inhibition of asexual blood stage proliferation ([2]; 20 µM): 93%
- % inhibition of gametocyte viability ([3]; 1 µM): 7.68%
- % inhibition of gametocyte viability ([3]; 5 µM): 29.7%
- % inhibition of gametocyte viability ([4]; 1 µM): 15.2%
- % inhibition of gametocyte viability ([4]; 5 µM): < 0%

SMILES: Nc1c(C(=O)NCc2ccco2)c2nc3ccccc3nc2n1CCN1CCCCC1
- % viability of CHO cells (CHO; 2 µM): 104%
- % viability of CHO cells (CHO; 20 µM): 57.3%
- % inhibition of HepG2 viability (HepG2-A16-CD81): 10.7%
- % inhibition of gametocyte viability ([1]; 1 µM): 23.5%
- % inhibition of gametocyte viability ([1]; 5 µM): 46.1%
- % inhibition of asexual blood stage proliferation ([2]; 2 µM): 77.4%
- % inhibition of asexual blood stage proliferation ([2]; 20 µM): 116%
- % inhibition of gametocyte viability ([3]; 1 µM): 51.4%
- % inhibition of gametocyte viability ([3]; 5 µM): 59.7%
- % inhibition of gametocyte viability ([4]; 1 µM): 13.7%
- % inhibition of gametocyte viability ([4]; 5 µM): 0.236%

SMILES: O=C(NC12CC3CC(CC(C3)C1)C2)c1cc2ccccc2[nH]1
- % viability of CHO cells (CHO; 2 µM): 103%
- % viability of CHO cells (CHO; 20 µM): 134%
- % inhibition of HepG2 viability (HepG2-A16-CD81): 5.16%
- % inhibition of gametocyte viability ([1]; 1 µM): 36.4%
- % inhibition of gametocyte viability ([1]; 5 µM): 12.5%
- % inhibition of asexual blood stage proliferation ([2]; 2 µM): 35%
- % inhibition of asexual blood stage proliferation ([2]; 20 µM): 73.8%
- % inhibition of gametocyte viability ([3]; 1 µM): < 0%
- % inhibition of gametocyte viability ([3]; 5 µM): < 0%
- % inhibition of gametocyte viability ([4]; 1 µM): < 0%
- % inhibition of gametocyte viability ([4]; 5 µM): < 0%
